{"source": "the supplement of paper PMC8728848", "assay_in_all_cases": "glycan array binding signal (z-score within array); higher = stronger binding", "settings_in_all_cases": "glycan notation: IUPAC condensed, linker removed", "key": {"Fuc(a1-2)Gal(b1-3)GalNAc": {"target": "Fuc(a1-2)Gal(b1-3)GalNAc", "summary_of_the_method": "(§1)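 From the Consortium for Functional Glycomics database, 3228 arrays were curated, keeping only those whose protein sequence was available. Binding is given as a within-array Z-score averaged across arrays sharing a protein sequence and across linkers. Negative Z-scores can be read as non-binding.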"}, "[1]": {"target": "Fuc(a1-2)Gal(b1-3)GalNAc(b1-4)[Neu5Ac(a2-3)]Gal(b1-4)Glc", "summary_of_the_method": "as §1"}, "[2]": {"target": "Fuc(a1-2)Gal(b1-3)GlcNAc(b1-3)[Gal(b1-4)GlcNAc(b1-6)]Gal(b1-4)Glc", "summary_of_the_method": "as §1"}, "[3]": {"target": "Fuc(a1-2)Gal(b1-4)[Fuc(a1-3)]GlcNAc(b1-3)Gal(b1-4)[Fuc(a1-3)]GlcNAc", "summary_of_the_method": "as §1"}, "[4]": {"target": "Fuc(a1-2)[Gal(a1-3)]Gal(b1-4)Glc", "summary_of_the_method": "as §1"}, "[5]": {"target": "Fuc(a1-2)[GalNAc(a1-3)]Gal(b1-4)GlcNAc(b1-2)Man(a1-3)[Fuc(a1-2)[GalNAc(a1-3)]Gal(b1-4)GlcNAc(b1-2)Man(a1-6)]Man(b1-4)GlcNAc(b1-4)[Fuc(a1-6)]GlcNAc", "summary_of_the_method": "as §1"}, "[6]": {"target": "Fuc(a1-2)[GalNAc(a1-3)]Gal(b1-4)GlcNAc(b1-3)GalNAc", "summary_of_the_method": "as §1"}, "[7]": {"target": "Fuc(a1-3)[Gal(b1-4)]Glc6S", "summary_of_the_method": "as §1"}, "[8]": {"target": "Fuc(a1-3)[Gal3S(b1-4)]Glc", "summary_of_the_method": "as §1"}, "Gal(a1-3)Gal": {"target": "Gal(a1-3)Gal", "summary_of_the_method": "as §1"}, "[9]": {"target": "Gal(a1-3)[Gal(a1-4)]Gal(b1-4)GlcNAc", "summary_of_the_method": "as §1"}, "[10]": {"target": "Gal(b1-3)GlcNAc(b1-3)Gal(b1-3)GlcNAc", "summary_of_the_method": "as §1"}, "[11]": {"target": "Gal(b1-3)GlcNAc(b1-3)Gal(b1-4)GlcNAc(b1-2)Man(a1-3)[Gal(b1-3)GlcNAc(b1-3)Gal(b1-4)GlcNAc(b1-2)Man(a1-6)]Man(b1-4)GlcNAc(b1-4)GlcNAc", "summary_of_the_method": "as §1"}, "[12]": {"target": "Gal(b1-3)GlcNAc(b1-3)Gal(b1-4)GlcNAc(b1-3)Gal(b1-4)GlcNAc(b1-2)[Gal(b1-3)GlcNAc(b1-3)Gal(b1-4)GlcNAc(b1-3)Gal(b1-4)GlcNAc(b1-6)]Man(a1-6)[Gal(b1-3)GlcNAc(b1-3)Gal(b1-4)GlcNAc(b1-3)Gal(b1-4)GlcNAc(b1-2)Man(a1-3)]Man(b1-4)GlcNAc(b1-4)[Fuc(a1-6)]GlcNAc", "summary_of_the_method": "as §1"}, "[13]": {"target": "Gal(b1-3)[Neu5Ac(a2-6)]GalNAc", "summary_of_the_method": "as §1"}, "Gal(b1-4)GlcNAc(b1-2)Man": {"target": "Gal(b1-4)GlcNAc(b1-2)Man", "summary_of_the_method": "as §1"}, "[14]": {"target": "Gal(b1-4)GlcNAc(b1-2)Man(a1-6)Man(b1-4)GlcNAc(b1-4)GlcNAc", "summary_of_the_method": "as §1"}, "[15]": {"target": "Gal(b1-4)GlcNAc(b1-2)[Gal(b1-4)GlcNAc(b1-4)]Man(a1-3)[Gal(b1-4)GlcNAc(b1-2)[Gal(b1-4)GlcNAc(b1-6)]Man(a1-6)]Man(b1-4)GlcNAc(b1-4)GlcNAc", "summary_of_the_method": "as §1"}, "[16]": {"target": "Gal(b1-4)GlcNAc(b1-2)[Gal(b1-4)GlcNAc(b1-4)]Man(a1-3)[GlcNAc(b1-4)][Gal(b1-4)GlcNAc(b1-2)[Gal(b1-4)GlcNAc(b1-6)]Man(a1-6)]Man(b1-4)GlcNAc(b1-4)GlcNAc", "summary_of_the_method": "as §1"}, "[17]": {"target": "Gal(b1-4)GlcNAc(b1-3)Gal(b1-3)GalNAc", "summary_of_the_method": "as §1"}, "[18]": {"target": "Gal(b1-4)GlcNAc(b1-3)Gal(b1-4)GlcNAc(b1-2)Man(a1-3)[Gal(b1-4)GlcNAc(b1-3)Gal(b1-4)GlcNAc(b1-2)Man(a1-6)]Man(b1-4)GlcNAc(b1-4)GlcNAc", "summary_of_the_method": "as §1"}, "[19]": {"target": "Gal(b1-4)GlcNAc(b1-3)Gal(b1-4)GlcNAc(b1-2)Man(a1-3)[Gal(b1-4)GlcNAc(b1-3)Gal(b1-4)GlcNAc(b1-2)Man(a1-6)]Man(b1-4)GlcNAc(b1-4)[Fuc(a1-6)]GlcNAc", "summary_of_the_method": "as §1"}, "[20]": {"target": "Gal(b1-4)GlcNAc(b1-3)Gal(b1-4)GlcNAc(b1-3)Gal(b1-4)GlcNAc", "summary_of_the_method": "as §1"}, "[21]": {"target": "Gal(b1-4)GlcNAc(b1-3)Gal(b1-4)GlcNAc(b1-3)Gal(b1-4)GlcNAc(b1-2)[Gal(b1-4)GlcNAc(b1-3)Gal(b1-4)GlcNAc(b1-3)Gal(b1-4)GlcNAc(b1-6)]Man(a1-6)[Gal(b1-4)GlcNAc(b1-3)Gal(b1-4)GlcNAc(b1-3)Gal(b1-4)GlcNAc(b1-2)Man(a1-3)]Man(b1-4)GlcNAc(b1-4)[Fuc(a1-6)]GlcNAc", "summary_of_the_method": "as §1"}, "[22]": {"target": "Gal(b1-4)GlcNAc(b1-3)Gal(b1-4)GlcNAc(b1-3)Gal(b1-4)GlcNAc(b1-3)Gal(b1-4)GlcNAc(b1-2)Man(a1-3)[Gal(b1-4)GlcNAc(b1-3)Gal(b1-4)GlcNAc(b1-3)Gal(b1-4)GlcNAc(b1-3)Gal(b1-4)GlcNAc(b1-2)Man(a1-6)]Man(b1-4)GlcNAc(b1-4)GlcNAc", "summary_of_the_method": "as §1"}, "[23]": {"target": "Gal(b1-4)GlcNAc(b1-6)[Gal(b1-4)GlcNAc(b1-3)]GalNAc", "summary_of_the_method": "as §1"}, "[24]": {"target": "Gal3S(b1-4)[Fuc(a1-3)]Glc6S", "summary_of_the_method": "as §1"}, "[25]": {"target": "GlcNAc(a1-4)Gal(b1-3)GlcNAc", "summary_of_the_method": "as §1"}}, "note": "About 410 targets per protein were measured; listed, in parts, are those with the strongest signals and a random draw of the rest.", "data": [{"binder": "Aap brpt (Staphylococcus epidermidis) (protein) VDGDPITSTEEIPFDKKREFDPNLAPGTEKVVQKGEPGTKTITTPTTKNPLTGEKVGEGEPTEKITKQPVDEIVHYGGEEIKTGHKDEFDPNAPKGSQTTQPGKPGVKNPDTGEVVTPPVDDVTKYGPVDGDPITSTEEIPFDKKREFDPNLAPGTEKVVQKGEPGTKTITTPTTKNPLTGEKVGEGEPTEKITKQPVDEIVHYGGEEIKPGHKDEFDPNAPKGSQEDVPGKPGVKNPDTGEVVTPPVDDVTKYGPVDGDSITSTEEIPFDKKREFDPNLAPGTEKVVQKGEPGTKTITTPTTKNPLTGEKVGEGEPTEKITKQPVDEIVHYGGEQIPQGHKDEFDPNAPVDSKTEVPGKPGVKNPDTGEVVTPPVDDVTKYGPVDGDSITSTEEIPFDKKREFDPNLAPGTEKVVQKGEPGTKTITTPTTKNPLTGEKVGEGKSTEKVTKQPVDEIVEYGPTK", "values": [{"measurement": "glycan array binding signal (z-score)", "setting": "Fuc(a1-2)Gal(b1-3)GalNAc", "value": -1}, {"measurement": "glycan array binding signal (z-score)", "setting": "[1]", "value": -0.026}, {"measurement": "glycan array binding signal (z-score)", "setting": "[2]", "value": 0.337}, {"measurement": "glycan array binding signal (z-score)", "setting": "[3]", "value": -0.951}, {"measurement": "glycan array binding signal (z-score)", "setting": "[4]", "value": -0.658}, {"measurement": "glycan array binding signal (z-score)", "setting": "[5]", "value": 0.323}, {"measurement": "glycan array binding signal (z-score)", "setting": "[6]", "value": -2.27}, {"measurement": "glycan array binding signal (z-score)", "setting": "[7]", "value": 0.738}, {"measurement": "glycan array binding signal (z-score)", "setting": "[8]", "value": 0.077}, {"measurement": "glycan array binding signal (z-score)", "setting": "Gal(a1-3)Gal", "value": 2.41}, {"measurement": "glycan array binding signal (z-score)", "setting": "[9]", "value": 0.93}, {"measurement": "glycan array binding signal (z-score)", "setting": "[10]", "value": -0.56}, {"measurement": "glycan array binding signal (z-score)", "setting": "[11]", "value": -0.969}, {"measurement": "glycan array binding signal (z-score)", "setting": "[12]", "value": -0.027}, {"measurement": "glycan array binding signal (z-score)", "setting": "[13]", "value": 0.106}, {"measurement": "glycan array binding signal (z-score)", "setting": "Gal(b1-4)GlcNAc(b1-2)Man", "value": -0.301}, {"measurement": "glycan array binding signal (z-score)", "setting": "[14]", "value": -0.494}, {"measurement": "glycan array binding signal (z-score)", "setting": "[15]", "value": 0.481}, {"measurement": "glycan array binding signal (z-score)", "setting": "[16]", "value": -0.768}, {"measurement": "glycan array binding signal (z-score)", "setting": "[17]", "value": -0.487}, {"measurement": "glycan array binding signal (z-score)", "setting": "[18]", "value": 3.34}, {"measurement": "glycan array binding signal (z-score)", "setting": "[19]", "value": 0.377}, {"measurement": "glycan array binding signal (z-score)", "setting": "[20]", "value": 0.054}, {"measurement": "glycan array binding signal (z-score)", "setting": "[21]", "value": 2.44}, {"measurement": "glycan array binding signal (z-score)", "setting": "[22]", "value": -0.738}, {"measurement": "glycan array binding signal (z-score)", "setting": "[23]", "value": -0.18}, {"measurement": "glycan array binding signal (z-score)", "setting": "[24]", "value": 2.61}, {"measurement": "glycan array binding signal (z-score)", "setting": "[25]", "value": -0.124}]}]}
